# Out of some 210,000 compounds screened, about 5,900 (2.8%) were called active. Entries that show only a call come without a potency. Not shown: some 5% with an inconclusive outcome. The sample as a whole holds a higher share of actives than the screen did. Unmarked numbers belong to inactive results. Calls follow the shape of the dose curve; as a rule, active = well fitted activation curve with a large enough effect; inconclusive = small, poorly fitted or top-dose-only effect; inactive = no such curve, though single readings can be large or run the other way.
# Test: qHTS Assay for Enhancers of SMN2 Splice Variant Expression; also: nearly all actives have a fitted effect of over 55% in size
# Settings: HEK293 SMN2-luciferase splicing reporter, luminescence, 30-36 h; series mostly up to 46.1 µM
# Outline: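 qHTS luciferase splicing reporter: luminescence rises when SMN2 exon 7 is included in transfected HEK293 cells. Compound exposure lasted 30-36 h at 37C, with 4.5 mM final sodium butyrate as control, followed by a ONE-Glo read.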
# Potency is read from the fitted curve at half-maximal effect.
SMILES,Potency,"activity change, positive = activation"
OC(c1nnc(-c2ccccc2)o1)c1cccs1 (stereo not given),inactive,–
COc1ccc(-n2ncc3c(N4CCc5ccccc54)ncnc32)cc1,5.62 µM (active),–
CC(C)Sc1oc(-c2cccs2)nc1S(=O)(=O)c1ccc(Cl)cc1,inactive,–
Cc1cc(C(=O)NCCCc2ccccc2)no1,inactive,–
CCCCn1cc(S(=O)(=O)c2ccc(OCC)cc2)c(=O)c2cc(OC)c(OC)cc21,inactive,–
Cc1ccccc1C(=O)NCc1nc(-c2ccc(Cl)cc2)no1,inactive,–
Cc1ccc(NC(=O)CN2c3ccccc3S(=O)(=O)c3ccccc32)cc1F,inactive,–
O=C(c1cn(-c2ccccc2)nc1-c1cccnc1)N1CCCCC1,inactive,–
COc1ccccc1CNc1ncnc2ccc(-c3c(C)noc3C)cc12,10 µM (active),–
CCS(=O)(=O)c1nc(S(=O)(=O)c2ccc(C)cc2)c(NCc2ccc(Cl)cc2)s1,inactive,–
COc1ccc2nc(SCc3ccccc3)nc(C)c2c1,11.2 µM (active),–
Cc1cc(NC(=O)Cn2nc(C(F)(F)F)c3c2CCCC3)no1,14.1 µM (active),–
CC(C)(C)c1csc(NC2=NS(=O)(=O)c3ccccc32)n1,8.91 µM (active),–
CCOc1c(CNCc2ccc(C(=O)O)cc2)cccc1OC,inactive,–
Cc1cc(C)c2oc(C(=O)Nc3ccc(S(=O)(=O)N4CCCCCC4)cc3)cc(=O)c2c1,inactive,–
COc1ccc2nc(NC(=O)c3ccc(Br)s3)sc2c1,11.2 µM (active),–
Cc1occc1C(=O)N1CCCc2ccccc21,inactive,–
O=C(Nc1cccc(S(=O)(=O)Nc2ccc(Cl)cc2)c1)c1ccc2c(c1)OCCO2,inactive,–
COc1cccc(-c2nnc(SCC(=O)N3CCC(C)CC3)o2)c1,inactive,–
COc1ccc(CNC(=O)c2cc3c(=O)[nH]c4ccc(C)cc4c3s2)c(OC)c1,inactive,–
O=C(OCc1ccc([N+](=O)[O-])cc1)c1ccccn1,inactive,–
O=C(COc1ccc(Cl)cc1)N(Cc1ccco1)Cc1ccco1,inactive,–
CC(C)(C)OC(=O)N/N=C/c1ccc(C(=O)O)cc1,inactive,–
Cn1c(=O)n(C)c2cc(C(=O)Nc3ccc4c(c3)OCO4)ccc21,11.2 µM (active),–
COc1ccc(CC(N)C(=O)NC2C(O)[C@H](n3cnc4c(N(C)C)ncnc43)O[C@@H]2CO)cc1 (stereo not given in full),inactive,–
N=c1oc2ccccc2cc1C(=O)N/N=C/c1ccccc1,inactive,–
CC(C)Nc1nnc(SCC(=O)c2c[nH]c3ccccc23)s1,–,-12.7% [at 1.84 µM]

SMILES,Potency,"activity change, positive = activation"
Cc1cc(NC(=O)CC(C)C)cc(-c2nc3ncccc3o2)c1O,inactive,–
CC(C)Cc1cc(C(=O)NCCc2ccccc2)no1,12.6 µM (active),–
CSc1ccc(CCNC(=O)c2cnn(-c3ccccc3)c2-n2cccc2)cc1,inactive,–
CC(C)Cn1c(C2CC(=O)N(c3ccccc3Cl)C2)nc2ccccc21 (stereo not given),inactive,–
N/C(=N\OC(=O)Cc1ccc([N+](=O)[O-])cc1)c1ccccn1,inactive,–
CCc1cc2c(cc3c(=O)n(CC(=O)N4CCN(c5cc(Cl)ccc5C)CC4)nc(CC)n32)s1,inactive,–
O=C(CNC(=O)C(c1ccccc1)c1ccccc1)N/N=C\c1ccc2c(c1)OCO2,inactive,–
Cc1cc(C)c2oc(C(=O)Nc3ccc(S(=O)(=O)Nc4nccc(C)n4)cc3)cc(=O)c2c1,inactive,–
COc1cc(SC)ccc1C(=O)Nc1cc(C)ccn1,2.24 µM (active),–
O=C(CSc1ncc(S(=O)(=O)c2ccc(Br)cc2)c(=O)[nH]1)Nc1ccc2c(c1)OCCO2,inactive,–
Cc1ccc(Nc2c(-c3ccc(Cl)cc3)nc3sccn23)c(C)c1,inactive,–
CCc1ccc(CN(Cc2ccco2)C(=O)c2ccccc2Cl)cc1,inactive,–
C(=N\Nc1ccc2ccccc2n1)/c1ccc2c(c1)OCO2,inactive,–
Cc1nc(-c2ccc(NC(=O)c3cccs3)cc2)cs1,3.16 µM (active),–
O=C(Nc1cccc(-c2nnc(-c3ccccc3)o2)c1)C1CCCO1 (stereo not given),inactive,–
Cc1ccccc1NC(=O)NNC(=O)OC(C)(C)C,inactive,–
COc1ccccc1-c1cc2nc(C)c(CCC(=O)O)c(C)n2n1,inactive,–
Cc1nc2cc(NC(=O)NCc3ccccc3)ccc2o1,inactive,–
COc1cccc2cc(-c3nc(Cl)c4c5c(sc4n3)CC(C)CC5)c(=O)oc12 (stereo not given),inactive,–
COc1cccc(CNC(=O)c2ccc3c(Cl)c4c(nc3c2)CCCC4)c1,inactive,–
O=C(c1ccco1)n1nc(-c2ccc(Cl)cc2)nc1NCc1ccccc1,inactive,–
CC(=O)Nc1ccc(C(=O)Nc2nc(-c3cc(C)n(Cc4ccccc4)c3C)cs2)cc1,inactive,–
C=CC(C1=CC(=O)C=CC1=O)c1ccc(O)cc1 (stereo not given),inactive,–
O=C(Nc1ccc(Cl)cn1)Nc1cccs1,inactive,–
Cc1cc(NC(=O)c2ccc(-c3ccc(Cl)cc3)o2)cc(-c2nc3ncccc3o2)c1O,inactive,–
Cc1cc(C)cc(NS(=O)(=O)c2ccc3[nH]cc(C(=O)N4CCCCC4)c(=O)c3c2)c1,inactive,–
COc1cccc(CNC(=O)CCC(=O)N2CC3CCCN3c3ccccc32)c1 (stereo not given),inactive,–

SMILES,Potency,"activity change, positive = activation"
CCOC(=O)c1c(C)oc2ccc(N(C(=O)c3ccncc3)S(=O)(=O)c3ccc(CC)cc3)cc12,inactive,–
O=c1c(Cl)c(NC2CC2)cnn1-c1ccccc1,inactive,–
COc1ccc(C(=O)n2nc(-c3ccc(C)cc3)nc2N)cc1OC,inactive,–
Cc1ccc(CNC(=O)C2CCN(S(=O)(=O)c3ccc4nc5c(c(C(=O)O)c4c3)CC(C)CC5)CC2)cc1 (stereo not given),inactive,–
Cc1cc(C)cc(OCC(=O)Nc2nc(-c3ccc(F)cc3)ns2)c1,inactive,–
C=Cc1ccc(Cn2c(C(=O)OC)cc3sc(C)cc32)cc1,inactive,–
O=C(CSc1ccsc1[N+](=O)[O-])N1CCCCC1,inactive,–
COc1ccc(C(=O)Nc2nonc2-c2ccc(OC)c(OC)c2)cc1Cl,inactive,–
Brc1ccc(-c2nnc(-c3ccccc3)o2)o1,14.1 µM (active),–
Cc1c(NC(=O)c2cc(-c3ccc(Br)cc3)on2)c(=O)n(-c2ccccc2)n1C,inactive,–
CCOc1ccc(CCNC(=O)c2cc3c(=O)n(C)c4ccccc4c3n2C)cc1,inactive,–
CCCC(=O)Nc1ccc2oc(-c3ccc(O)c(Br)c3)nc2c1,11.2 µM (active),–
Cc1ccc(C(=O)Cc2nnc(C)s2)cc1,12.6 µM (active),–
COc1ccccc1CNC(=O)c1ccc(NC(=O)N2CC(C)Sc3ccccc32)cc1 (stereo not given),inactive,–
Cc1noc(C)c1/C=N/Nc1ccc2ccccc2n1,14.1 µM (active),–
Cc1ccc(-n2c(C)cc(C(=O)CN3C(=O)C(=O)N(C4CCCC4)C3=O)c2C)cc1,inactive,–
Cc1sc(C2C(C#N)=C(N)N(c3cccc(Cl)c3)C3=C2C(=O)CCC3)cc1CN1CCOCC1 (stereo not given),inactive,–
COc1ccc(C/C(C)=N/NC(=O)c2cc(C)oc2C)cc1,inactive,–
Cc1cc(NC(=O)c2cnn3cccnc23)n(-c2ccccc2)n1,inactive,–
Cc1cc(Cl)ccc1OCc1nc(-c2ccncc2)no1,12.6 µM (active),–
Cc1cccc(/C(N)=N/OC(=O)c2ccccc2Cl)c1,11.2 µM (active),–
CSc1ccc(/C=N/NC(=O)c2cccc(Cl)c2)cc1,10 µM (active),–
S=C(NCc1ccc2c(c1)OCO2)NCc1ccco1,inactive,–
O=C(Nc1ccccc1)c1ccccc1NC(=O)C(F)(F)F,10 µM (active),–
Cc1cccc(OCC(O)Cn2c(=N)n(CCN3CCOCC3)c3ccccc32)c1 (stereo not given),inactive,–
Cc1cccc2c1N(CCOc1ccccc1)C(=O)C2=O,inactive,–
CCCCN(C)CCNC(=O)C1CCCN(S(=O)(=O)c2cccc3nsnc23)C1 (stereo not given),inactive,–

SMILES,Potency,"activity change, positive = activation"
COc1ccc(OC)c(NC(=O)/C=C/c2ccc(C)o2)c1,inactive,–
NC(=O)N1CCc2ccccc21,inactive,–
Cn1nc(-c2ccccc2)c(-c2nc(-c3ccc(Cl)cc3)no2)c1Cl,inactive,–
Cc1ccc(C)c(N2CCN(C(=O)CN3C(=O)COc4ccc(S(=O)(=O)N5CCCCCC5)cc43)CC2)c1,inactive,–
C/C(=N/NC(=O)c1ccc(NC(=O)c2ccc(F)cc2)cc1)c1ccccc1,inactive,–
COC(=O)c1ccccc1NC(=O)c1ccc(COc2ccccc2Cl)o1,inactive,–
Fc1ccc(CSc2nnc(-c3cc4c(s3)-c3ccccc3CC4)o2)cc1,inactive,–
CCOC(=O)c1c(-c2ccc(OC)cc2)oc2ccc(OCc3ccc(C(=O)OC)cc3)cc12,inactive,–
O=C(NCc1ccccc1Cl)c1csc2c1CCCCC2,inactive,–
O=c1oc2ccccc2cc1-c1csc(Nc2ccc(O)cc2)n1,11.2 µM (active),–
C/C(=N\NC(=O)OC(C)(C)C)c1ccc[nH]1,12.6 µM (active),–
CCOc1ccc(Nc2nc(Cl)nc(N3CCN(c4ccc(OC)cc4)CC3)n2)cc1,inactive,–
COCCCNC(=O)c1c(NC(=O)c2cc(=O)c3cc(C)c(C)cc3o2)sc2c1CCCC2,inactive,–
Cc1ccc(CN2COc3cc(C)c4c(oc(=O)c5ccccc54)c3C2)cc1,inactive,–
O=c1c2cccnc2n(Cc2cccc(F)c2)c(=O)n1Cc1ccccc1Cl,inactive,–
CCOC(=O)c1ccc(NC(=O)C2CC(=O)NC(=Nc3ccc(C)c(C)c3)S2)cc1 (stereo not given),inactive,–
COc1cc2nc(NCC(C)c3ccccc3)n3nc(-c4ccccc4)nc3c2cc1OC (stereo not given),inactive,–
O=C(O)c1ccc(COCC(F)(F)F)cc1,inactive,–
Cn1c(CC(=O)Nc2ccccc2)nnc1SCC(=O)c1ccccc1,inactive,–
COc1ccccc1-c1noc(CSc2nnc(-c3ccccc3)n2-c2ccc(C)c(C)c2)n1,inactive,–
CCOC(=O)c1c(NC(=O)c2cc(CC)on2)sc(C(C)=O)c1C,inactive,–
COc1ccccc1Cc1nc(-c2ccc(C)cc2)no1,inactive,–
COc1cc(OC)c(NC(=O)c2c3c(nn2C)-c2ccccc2SC3)cc1Cl,inactive,–
O=C(c1ccc2c(c1)N(Cc1ccccc1F)C(=O)c1ccccc1S2(=O)=O)N1CCOCC1,inactive,–
